# An excerpt weighted towards active compounds, which were near 1.1% of everything screened.
# RE007 growth inh – less growth of the S. pombe RE007 Vpr strain | Potency, µM (top dose mostly 92.2 µM), for the others: at the top dose activity change, negative = less growth, most hits filed as inhibitors | S. pombe RE007 Vpr strain, BacTiter-Glo ATP luminescence, 24 h | 0.21% of 360,000 active; active = well fitted falling curve with a large enough effect; inconclusive = small, poorly fitted or top-dose-only effect; inactive = no such curve, though single readings can be large or run the other way; also: % is scaled to controls: 0 for no effect and ±100 for the full control effect; nearly all actives have a fitted effect of over 50% in size
#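 Fission yeast strain RE007, carrying one chromosomally integrated HIV-1 vpr copy, was seeded at OD 0.01 in PMG+AL medium with 23 nL pinned compound. After 24 h at 30 °C and 99% humidity, viability was read by BacTiter-Glo luminescence.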
# SARS PLpro yeast – SARS-CoV PLP inhibition in yeast. S. cerevisiae expressing SARS-CoV PLpro, growth rescue. 0.19% of 330,000 active. Potency, µM (doses to about 32.9 µM), without a hit: at the top dose activity, positive = growth rescue, most hits filed as activators. AID 485353; calls by dose curve; also: 0% is about no effect; nearly all actives have a fitted effect of over 55% in size
# LmPK inhibitor – blocks Leishmania mexicana pyruvate kinase activity; purified LmPK, Kinase-Glo ATP luminescence, 1 h; 0.37% of 290,000 active; Potency, µM (highest dose often 57.5 µM), without a hit: at the top dose activity change, negative = inhibition, usual class: inhibitors; Q27686; also: % is scaled to controls: 0 for no effect and ±100 for the full control effect
# Target sequence (Q27686 whole entry, looked up): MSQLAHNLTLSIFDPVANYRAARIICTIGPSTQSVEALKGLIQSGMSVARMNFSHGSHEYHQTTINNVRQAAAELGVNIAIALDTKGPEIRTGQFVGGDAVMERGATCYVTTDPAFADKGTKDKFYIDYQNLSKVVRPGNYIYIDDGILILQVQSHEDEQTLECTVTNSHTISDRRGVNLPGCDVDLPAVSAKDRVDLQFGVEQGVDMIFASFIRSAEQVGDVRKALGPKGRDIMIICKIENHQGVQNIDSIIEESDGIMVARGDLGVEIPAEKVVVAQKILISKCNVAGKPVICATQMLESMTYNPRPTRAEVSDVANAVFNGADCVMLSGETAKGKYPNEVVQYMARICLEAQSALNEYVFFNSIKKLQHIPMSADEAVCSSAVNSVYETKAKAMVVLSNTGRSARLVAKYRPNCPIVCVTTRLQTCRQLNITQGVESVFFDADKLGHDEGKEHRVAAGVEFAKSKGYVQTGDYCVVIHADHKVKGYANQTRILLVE
#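 ATP generated from ADP (0.1 mM) and PEP (0.5 mM) by 0.1 nM LmPK over 1 h at room temperature (pH 7.2 imidazole buffer) was detected by coupled luciferase luminescence. Values were normalized to uninhibited and no-enzyme wells.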
# TbPYK inhibitor – inhibitors of Trypanosoma brucei pyruvate kinase; TbPYK enzyme, Kinase-Glo Plus ATP luminescence, 45 min; 0.12% of 410,000 active; Potency, µM (top dose mostly 76.8 µM), inactives show top-dose activity, negative = inhibition, most hits filed as inhibitors; Q57TT1; AID 624173; also: % is scaled to controls: 0 for no effect and ±100 for the full control effect; nearly all actives have a fitted effect of over 50% in size
#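 ADP (130 uM final) triggers the TbPYK reaction after compound addition; incubation is 45 min at room temperature. Kinase-Glo Plus is then added and luminescence imaged. Normalized data are fitted to concentration-effect curves.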
# Giardia FBPA inh-1 – blocks Giardia fructose-bisphosphate aldolase activity. A8B2U2. purified Giardia FBPA. Potency, µM (series often up to 59.6 µM), for inactives: at the top dose activity, negative = inhibition, actives largely listed as inhibitors. 0.71% of 290,000 active. AID 2451; also: % is scaled to controls: 0 for no effect and ±100 for the full control effect; nearly all actives have a fitted effect of over 55% in size
#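 Giardia FBPA (40 nM reagent) was preincubated 10 min at RT with compound (up to 57.5 uM final), then substrate plus GAPDH/TPI/NAD/arsenate coupling system with diaphorase/resazurin was added; resorufin fluorescence (525/598 nm) was read after 20 min.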
# Giardia growth – Giardia lamblia growth inhibition; 5% of 1,500 active; Giardia lamblia trophozoite growth inhibition; Potency, µM (doses to about 57.5 µM), for the others: at the top dose activity change, negative = inhibition, hits mostly inhibitors; shares compounds with Giardia FBPA inh-1;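 also: trophozoites exposed to compound for 48 h at 37 °C; % is scaled to controls: 0 for no effect and ±100 for the full control effect; nearly all actives have a fitted effect of over 70% in size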
# Mammalian tox – toxic to mammalian cells in Giardia aldolase counter-screen. Potency, µM (doses to about 57.5 µM), inactives show top-dose viability change, negative = toxicity, usual class: inhibitors. mammalian cell viability counter-screen, qHTS. 4% of 1,500 active. shares compounds with Giardia FBPA inh-1;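 also: Chinese hamster ovary cells used as mammalian cytotoxicity surrogate; viability measured as cellular ATP by luminescence; compound exposure lasted 48 h before reading; % is scaled to controls: 0 for no effect and ±100 for the full control effect; nearly all actives have a fitted effect of over 60% in size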
# Giardia FBPA inh-2 – confirmation of Giardia fructose-bisphosphate aldolase inhibitors. Potency, µM (series often up to 57.5 µM), for inactives: top-dose activity change, negative = inhibition, most hits filed as inhibitors. purified Giardia aldolase enzyme activity, qHTS. 5% of 1,500 active. shares compounds with Giardia FBPA inh-1; also: % is scaled to controls: 0 for no effect and ±100 for the full control effect; nearly all actives have a fitted effect of over 45% in size
# Rabbit aldolase – selectivity test for Giardia aldolase inhibitors: rabbit aldolase; 4% of 1,500 active; Potency, µM (titrated, usually from 57.5 µM), inactives show at the highest dose activity, negative = inhibition, most hits filed as inhibitors; AID 2794; shares compounds with Giardia FBPA inh-1; Rabbit muscle FBPA enzyme inhibition, selectivity counter-screen; also: % is scaled to controls: 0 for no effect and ±100 for the full control effect; nearly all actives have a fitted effect of over 60% in size
# GAPDH coupling – counter-screen for Giardia aldolase inhibitors: GAPDH coupling enzyme; shares compounds with Giardia FBPA inh-1; GAPDH coupling enzyme counterscreen, biochemical, qHTS; Potency, µM (series often up to 57.5 µM), without a hit: at the top dose activity change, negative = inhibition, most hits filed as inhibitors; 6% of 1,500 active; AID 2795; also: % is scaled to controls: 0 for no effect and ±100 for the full control effect; nearly all actives have a fitted effect of over 55% in size
# Starred values were filed as active, the others as inactive; ? = inconclusive; . = no result given; ! = not active in a repeat; [ ] = dose if it differs, or a comment. Unless noted, calls follow the shape of the dose curve; as a rule, active = well fitted curve in the direction sought with a large enough effect; inconclusive = small, poorly fitted or top-dose-only effect, or another doubt; inactive = no such curve, though single readings can be large; an effect the other way counts as inactive or inconclusive. Potency is read from the fitted curve at half-maximal effect.
SMILES,RE007 growth inh,SARS PLpro yeast,LmPK inhibitor,TbPYK inhibitor,Giardia FBPA inh-1,Giardia growth,Mammalian tox,Giardia FBPA inh-2,Rabbit aldolase,GAPDH coupling
CCc1ccc(C(=O)c2cn(CC(=O)Nc3cc(OC)ccc3OC)c3ccc(Cl)cc3c2=O)cc1,.,.,.,-9%,.,.,.,.,.,.
[NH-]c1ncnc2c1N=C[N+]2=CC=CCO,.,0%,2%,-4%,8.9µM*,-10%[38.3 µM],8%,2%,6%,11%
CCOc1ccc(N2CC(NC(=O)/C=C\c3ccc4c(c3)OCO4)CC2=O)cc1 (stereo unspecified),.,.,.,8%,.,.,.,.,.,.
CCc1oc(C(=O)OC)cc1CSC(=N)N,-12%,-1%,5%,-3%,18µM*,-17%[10.4 µM],-9%,-1%,6%,10%
NC(=O)c1ccc(-c2nc(-c3ccc4c(c3)OCCO4)c(-c3ccccn3)[nH]2)cc1,.,.,.,0%,.,.,.,.,.,.
NS(=O)(=O)c1ccc(NC(=S)NCc2ccc(Cl)cc2)cc1,-13%,-7%,1%,-29%,16µM*,-8%[10.4 µM],-9%,-6%,2%,9%
S=C(Nc1ccccc1)c1ccccn1,?,0%,?,-1%,3.2µM*!,-14%[38.3 µM],20µM*,-8%,-8%,-10%
O=c1cc(CO)oc(C(Nc2ccccn2)c2cccc(F)c2)c1O (stereo unspecified),1%,1%,-4%,-5%,?,.,.,.,.,.
COc1ccccc1Cc1nc2ccccc2nc1SCC(=O)N1CCN(c2ccccc2)CC1,.,.,.,-4%,.,.,.,.,.,.
CC(=Nc1ccc(C)c(C)c1)C1=C(O)CCC1=O,26%,-3%,10%,-6%,0%,.,.,.,.,.
CCCc1cnc2c(c1SCc1cccc(C)c1)c(=O)n(C)c(=O)n2C,.,.,.,-14%,.,.,.,.,.,.
CCOc1ccccc1NC(=O)C(CC)Sc1nc2ccncc2[nH]1 (stereo unspecified),-14%,2%,1%,5%,14µM*,-14%[10.4 µM],4%,-6%,0%,2%
COc1cc(CN2CCN(S(=O)(=O)c3ccccc3)CC2)cc(OC)c1OC,9%,-12%,-6%,7%,25µM*,24%,-9%,-3%,0%,9%
Cc1ccccc1-c1nc2c(c(SCc3cccc(Cl)c3)n1)Cc1c(CO)cnc(C)c1O2,.,.,.,2%,.,.,.,.,.,.
C[n+]1ccc(/C=C/c2ccccc2O)c2ccccc21,-23%,1%,-4%,-6%,-17%,.,.,.,.,.
CCOc1ccc(OCCOCCN2CCCC2)cc1,2%,-1%,0%,6%,28µM*,?,9%,9%,20%,0%
NC[C@@H]1O[C@@H](O[C@H]2[C@@H](O)[C@H](O[C@@H]3[C@@H](O)[C@@H](N)C[C@H](N)[C@H]3O[C@H]3O[C@H](CN)[C@@H](O)[C@@H](O)[C@H]3N)O[C@H]2CO)[C@H](N)[C@@H](O)[C@@H]1O,.,.,.,-3%,.,.,.,.,.,.
CCOC(=O)c1c(C)oc2nc(C)nc(NCCc3ccc(OCC)c(OCC)c3)c12,.,.,.,-1%,.,.,.,.,.,.
O=C(Nc1nccs1)c1cn2ccccc2n1,2%,-2%,25µM*,-4%,14µM*,?,20µM*,-7%,-3%,1%
O=c1c2sccc2[nH]c(=S)n1-c1ccccc1,-11%,1%,-21%,?,18µM*,?,1%,-4%,-4%,4%
